TDP1 cell noCPT: qHTS for Inhibitors of human tyrosyl-DNA phosphodiesterase 1 (TDP1): qHTS in cells in absence of CPT; Potency, µM (top dose mostly 46.2 µM), inactives show at the top dose activity change, negative = growth inhibition, usual class: inhibitors; DT40 Tdp1-/- hTDP1 cells, no CPT, ATP luminescence, 48 h; actives 15% (n = 420,000); further: nearly all actives have a fitted effect of over 55% in size
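Stably hTDP1-transfected Tdp1-null chicken DT40 cells were treated with library compounds minus camptothecin and grown for at least 48 hr at 37 °C, after which cellular ATP was quantified by luminescence.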
Gal4-VP16 FLuc: counter-screen for ROR gamma inhibitors: Gal4-VP16 reporter; actives 3.5% (n = 310,000); Drosophila S2 Gal4-VP16 UAS-luciferase, luminescence, 20 h; Potency, µM (highest dose often 53.6 µM), for inactives: at the highest dose activity, negative = inhibition, usual class: inhibitors; AID 2546;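 further: Gal4-VP16 expression switched on by copper sulfate through the metallothionein promoter; nearly all actives have a fitted effect of over 50% in size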
ELG1 DNA repair: ELG1-dependent DNA repair inhibition. HEK293T ELG1-luciferase reporter, luminescence, 16 h; DNA damage induced by 5-fluorouridine. Potency, µM (titrated, usually from 46.1 µM), inactives show top-dose activity change, negative = inhibition, hits mostly inhibitors. actives 2.3% (n = 330,000). AID 504467; further: nearly all actives have a fitted effect of over 55% in size
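Quantitative HTS, concentration-response format. 2,000 cells/well co-treated with 5-fluorouridine and compound, 16 hr in 5% CO2 at 37 °C; ONE-Glo luminescence read after 30 min.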
RORgamma inh: inhibitors of mouse ROR gamma transcriptional activity; P51450; Drosophila S2 Gal4-RORgamma UAS-luciferase reporter, 20 h; Potency, µM (titrated, usually from 53.6 µM), without a hit: at the highest dose activity change, negative = inhibition, hits mostly inhibitors; actives 5.4% (n = 310,000); AID 2551; further: nearly all actives have a fitted effect of over 60% in size
Target sequence (P51450 whole entry, looked up, the tested form may be a part): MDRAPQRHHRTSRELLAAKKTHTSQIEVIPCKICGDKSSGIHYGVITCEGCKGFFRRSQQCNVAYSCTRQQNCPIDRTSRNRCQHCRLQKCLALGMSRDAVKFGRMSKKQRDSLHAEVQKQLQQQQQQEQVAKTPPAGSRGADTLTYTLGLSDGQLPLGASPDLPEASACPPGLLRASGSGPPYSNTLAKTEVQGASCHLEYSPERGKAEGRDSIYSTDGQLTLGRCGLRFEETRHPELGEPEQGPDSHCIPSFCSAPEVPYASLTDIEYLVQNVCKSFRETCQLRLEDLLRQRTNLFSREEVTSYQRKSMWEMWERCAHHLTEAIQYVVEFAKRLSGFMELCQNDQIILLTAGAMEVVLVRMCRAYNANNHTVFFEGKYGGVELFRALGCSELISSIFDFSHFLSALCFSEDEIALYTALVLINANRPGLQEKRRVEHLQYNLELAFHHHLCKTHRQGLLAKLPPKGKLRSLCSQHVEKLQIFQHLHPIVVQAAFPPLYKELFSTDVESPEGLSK
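In this cell-based reporter format, copper sulfate (700 uM final) drives Gal4–ROR gamma fusion expression from a metallothionein promoter in Drosophila Schneider cells; compounds preincubated 1 hr, reporter read after 20 hr at ambient temperature.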
12-LOX inh: ALOX12 (human) lipoxygenase inhibition | P18054 | purified 12hLO, xylenol orange hydroperoxide absorbance | Potency, µM (titrated, usually from 108 µM), for the others: at the top dose activity change, negative = inhibition, most hits filed as inhibitors | actives 1.1% (n = 580,000) | AID 1671190
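Purified human 12hLO (150 nM final) in 25 mM Hepes, 0.01% Triton X-100, pH 7.0 was preincubated 15 min at room temperature with compound. Then 40 uM arachidonic acid was added, 30 min. Hydroperoxide was read by Fe-XO absorbance ratio 573/405 nm.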
DT40 TDP1 CPT: DT40-hTDP1 cell growth loss with CPT | AID 686979 | Potency, µM (series often up to 46.2 µM), inactives show top-dose activity change, negative = growth inhibition, actives largely listed as inhibitors | chicken DT40 Tdp1-/-;hTDP1 cells + 20 nM CPT, ATP luminescence, 48 h | actives 12% (n = 420,000); further: nearly all actives have a fitted effect of over 55% in size
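Cell growth measured by CellTiter-Glo luminescence after a minimum 48 h, 37 C compound exposure with 20 nM CPT in Tdp1-knockout DT40 cells stably expressing hTDP1, seeded 400/well; qHTS titration format.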
* marks the source's active call; other numbers are inactive results; ? = inconclusive; · = not tested or not shown; [ ] = dose if it differs, or a comment. An excerpt weighted towards active compounds, which were near 15% of everything screened. The call rests on the fitted dose curve; in most records, active means well fitted curve in the direction sought with a large enough effect; inconclusive means small, poorly fitted or top-dose-only effect, or another doubt; inactive means no such curve, though single readings can be large; an effect the other way counts as inactive or inconclusive. On the % scale 0 is the no-effect control and ±100 the full control effect; potency means the concentration at half of the fitted maximal effect.

SMILES	TDP1 cell noCPT	Gal4-VP16 FLuc	ELG1 DNA repair	RORgamma inh	12-LOX inh	DT40 TDP1 CPT
CCc1nc(NCCCO)c(C#N)c2c1CCCC2	·	·	·	·	21.3%	·
COc1cc(/C=N/O)cc(I)c1OCC(=O)Nc1ccc(C)cc1	·	·	·	·	-26.5%	·
C=C1CCN([C@@H](Cc2ccccc2)C(=O)NCCCc2ccccc2)S(=O)(=O)c2ccccc21	?	·	·	·	-3.4%	23.1µM*
CCOC(=O)N1CCN(C(=O)C2CCN(S(=O)(=O)c3c(C)cc(C)cc3C)CC2)CC1	18.4µM*	-2.7%	?	-32.1%	1.6%	?
Cc1ccn2c(NCc3ccco3)c(-c3ccccc3)nc2c1	11.2µM*	·	·	·	·	?
CCCCN1CCCc2cc(CN(CCCN3CCOCC3)C(=O)Nc3ccc(OCC)cc3)ccc21	18.4µM*	·	·	·	?	18.4µM*
COc1ccc(-c2cc(C(=O)N(C)CCO)c3ccccc3n2)cc1	·	·	·	·	1.5%	·
CCOc1ccccc1CN1CCNC(=O)C1CC(=O)NCc1ccco1 (configuration not stated)	·	·	·	·	85.5%	·
Cc1ccc(OCC(=O)NC(=S)Nc2cccc(C)n2)cc1	-8.5%	1.8%	17.0%	-43.2%	6.2%	9.9%
O=C(Nc1ccc2nc(SCC(=O)N3CCOCC3)sc2c1)c1cccc(Cl)c1	18.4µM*	·	·	·	-32.2%	14.6µM*
CCCCC[C@H]1CN(CCCC)C(=O)[C@@H]1CC(=O)NCc1ccc(OC)cc1	?	-0.6%	-4.9%	39.1%	3.4%	?
O=C(CCc1c(-c2ccc(F)cc2)[nH]c2ccc(F)cc12)N1CCC1	·	·	·	·	-21.6%	·
O=C1C(Nc2ccccc2)=C(NS(=O)(=O)c2ccccc2)C(=O)c2ccccc21	?	-23.0%	2.5%	-36.1%	1.3%	-29.1%
CC(Oc1cccc(C(C)C)c1)C(N)=O (configuration not stated)	·	·	·	·	-3.2%	·
N/C(=N\O)c1ccc(N2CCN(c3ncccc3C(F)(F)F)CC2)nc1	18.4µM*	6.0%	?	1.8%	28.1%	?
Cc1onc(-c2c(F)cccc2Cl)c1C(=O)Nc1sc2c(c1C(N)=O)CCC2	11.2µM*	-4.2%	?	11.3%	?	11.2µM*
Cc1nnc(NC(=O)CCS(=O)(=O)c2ccccc2)s1	?	29.2%	-5.8%	-35.9%	4.4%	16.4µM*
CCC(=O)Nc1nnc(SCC(=O)Nc2ccc3c(c2)OCCO3)s1	?	-1.4%	-21.0%	21.0%	207.4%	14.6µM*
Cc1cccc(-c2nc(CSCC(=O)N3CCN(c4ccccn4)CC3)c(C)o2)c1	?	-22.0%	?	40.3%	-9.8%	20.6µM*
COc1ccc(-c2noc(CCC(=O)Nc3cccc(C)c3)n2)cc1	?	?	?	0.282µM*	40.0%	?
NS(=O)(=O)c1ccc(N2C(=O)C3CC=CCC3C2=O)cc1 (configuration not stated)	-5.1%	4.3%	0.8%	2.0%	-6.1%	-3.1%
Fc1cccc(CN(C2=NCCN2)c2c(Cl)cccc2Cl)c1	20.6µM*	·	?	·	-20.0%	?
CCCCN(C)C(=O)c1cc(=O)[nH]c2ccccc12	·	·	·	·	5.1%	·
Cc1ccccc1NC(=O)CSc1n[nH]c(-c2ccccn2)n1	?	·	?	·	-1.1%	18.4µM*
COC(=O)CCC(=O)OC1(C)C(=O)C2=CN(CC(C)C)C(c3ccc(OC)cc3)=CC2=C(Br)C1=O (configuration not stated)	·	3.4%	6.9%	23.5%	·	·
SMILES	TDP1 cell noCPT	Gal4-VP16 FLuc	ELG1 DNA repair	RORgamma inh	12-LOX inh	DT40 TDP1 CPT
COc1ccc(CNC(=O)c2noc(-c3ccc4c(c3)OCO4)n2)cc1	·	·	·	·	2.3%	·
O=C1c2ccccc2N2C(=O)c3ccccc3C2N1Cc1ccco1 (configuration not stated)	18.4µM*	?	?	40.4%	·	23.1µM*
O=[N+]([O-])c1ccc(S(=O)Cc2ccccc2)c([N+](=O)[O-])c1 (configuration not stated)	0.581µM*	·	·	·	?	0.461µM*
COc1cc(/C=C(\C#N)C(=O)NCC2CCCO2)ccc1O (configuration not stated)	-7.2%	25.1%	15.8%	3.6%	-12.8%	-8.5%
CCN(C(=O)c1cnc(N2CCOCC2)c2ccccc12)c1cccc(C)c1	·	·	·	·	-2.1%	·
COc1ccc(C=C2CS(=O)(=O)CC(=Cc3ccc(OC)cc3)C2=O)cc1	1.3µM*	·	·	·	?	1.84µM*
Cc1cnc(C(=O)N2CCCCCCNC(=O)[C@@H]3C[C@@H](c4nc(-c5cccnc5)no4)C[C@@H]32)cn1	·	·	·	·	21.4%	·
COc1cccc(C(=O)Nc2ccccc2-c2nc3ccccc3s2)c1	?	·	·	·	-12.7%	-3.7%
O=C(NCC1CCN(c2ccc(S(=O)(=O)N3CCOCC3)cc2)CC1)c1ccc(Cl)cc1	13µM*	?	20.6µM*	-23.9%	0.0%	14.6µM*
Cn1ccc2c(C(=O)NCC3CCC(=O)N3)nc(-c3ccccc3O)cc21 (configuration not stated)	·	·	·	·	57.5%[176 µM]	·
O=C(Nc1cccc(Cl)c1Cl)c1cc(S(=O)(=O)N2CCC3(CC2)OCCO3)ccc1F	23.1µM*	·	·	·	-19.2%	?
C/C=C/Cn1c(SCc2ccccc2)nc2c1c(=O)[nH]c(=O)n2C	?	10.9%	-8.8%	-0.4%	0.0%	20.6µM*
O=C(Nc1nnc(-c2ccc(Cl)cc2)o1)Nc1ccccc1Cl	?	-3.9%	21.8%	-4.9%	-4.3%	?
O=C(N[C@@H]1CCN(C(=O)c2n[nH]c3ccccc23)C[C@H]1O)c1cccnc1	·	·	·	·	5.3%	·
C=C1C(=O)[C@]23C[C@H]1CC[C@H]2[C@]1(C)[C@@H](OC(C)=O)CC[C@@](C)(C(=O)O)[C@H]1C[C@@H]3OC(C)=O	4.11µM*	·	·	·	3.5%	2.06µM*
COC(=O)c1ccc(OCC(O)CN(CC(C)C)CC(C)C)cc1 (configuration not stated)	29.1µM*	-8.9%	-16.7%	?	0.0%	?
Cc1cc(C)cc(C(=O)N2CCN(Cc3nc(N)c4ccccc4n3)CC2)c1	·	·	·	·	8.3%	·
Cc1ccc([N+](=O)[O-])cc1S(=O)(=O)N(C)N=Cc1cnc2ccc(Br)cn12	·	·	·	·	8.63µM*	·
